# Sampled rows, rich in hits. Any-hit rate of the full collection: about 7.3%.
# NPC1 promoter act: activators of NPC1 promoter. AID 485313. Potency, µM (doses to about 9.22 µM), without a hit: at the top dose activation, most hits filed as activators. 320,000 tested, 2.4% active. Huh7 NPC1 promoter luciferase reporter, 24 h; also: % of control where 0% means no effect; nearly all actives have a fitted effect of over 60% in size
#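 Readout is luciferase luminescence, reflecting NPC1 promoter activation in stably transfected Huh7 cells after 24 h compound exposure at 37 °C in reduced-serum medium with 10% FBS.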
# SMN2 splice enh: SMN2 splice variant enhancement | HEK293 SMN2-luciferase splicing reporter, luminescence, 30-36 h | Potency, µM (highest dose often 46.1 µM), without a hit: top-dose activity change, positive = activation, actives largely listed as activators | 210,000 tested, 2.8% active | AID 1458; also: % of control where 0% means no effect; nearly all actives have a fitted effect of over 55% in size
#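 qHTS luciferase splicing reporter: luminescence rises when SMN2 exon 7 is included in transfected HEK293 cells. Compound exposure lasted 30-36 h at 37C, with 4.5 mM final sodium butyrate as control, followed by a ONE-Glo read.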
# Rab9 prom act: activators of Rab9 promoter; Huh7 Rab9 promoter-luciferase reporter, luminescence, 24 h; 320,000 tested, 2.8% active; Potency, µM (doses to about 9.22 µM), for the others: top-dose activation, negative = inhibition, most hits filed as activators; also: % of control where 0% means no effect; nearly all actives have a fitted effect of over 60% in size
#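 Huh7 cells stably carrying Rab9 promoter–luciferase reporter, plated 1500 cells/well, compound added after 2 h and incubated 24 h at 37 °C; luciferase luminescence then read after 10 min with detection reagent.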
# KinaseGlo FLuc: blocks Kinase-Glo luciferase, a counter-screen artifact; Kinase-Glo luciferase, ATP luminescence, 8 min; AID 1379; Q27757; 200,000 tested, 0.28% active; Potency, µM (series often up to 38.3 µM), for the others: top-dose activity change, negative = inhibition, usual class: inhibitors; also: % is scaled to controls: 0 for no effect and ±100 for the full control effect; nearly all actives have a fitted effect of over 60% in size
#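 Compounds were added to a substrate mix at pH 7.2 (50 mM imidazole, 10 uM ATP, within the enzyme's linear range), followed by Kinase-Glo detection reagent; luminescence was measured after 8 minutes at ambient temperature.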
# FLuc modulator: firefly luciferase modulation, counter-screen for miR-21 project | purified FLuc, Km substrates, luminescence inhibition | Potency, µM (series often up to 57.5 µM), for the others: at the highest dose activity change, negative = inhibition, actives largely listed as inhibitors | P08659 | AID 588342 | 360,000 tested, 6.9% active;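 also: plate controls were vehicle for no effect and reference inhibitor for full effect; nearly all actives have a fitted effect of over 55% in size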
# Target sequence (P08659 whole entry, looked up): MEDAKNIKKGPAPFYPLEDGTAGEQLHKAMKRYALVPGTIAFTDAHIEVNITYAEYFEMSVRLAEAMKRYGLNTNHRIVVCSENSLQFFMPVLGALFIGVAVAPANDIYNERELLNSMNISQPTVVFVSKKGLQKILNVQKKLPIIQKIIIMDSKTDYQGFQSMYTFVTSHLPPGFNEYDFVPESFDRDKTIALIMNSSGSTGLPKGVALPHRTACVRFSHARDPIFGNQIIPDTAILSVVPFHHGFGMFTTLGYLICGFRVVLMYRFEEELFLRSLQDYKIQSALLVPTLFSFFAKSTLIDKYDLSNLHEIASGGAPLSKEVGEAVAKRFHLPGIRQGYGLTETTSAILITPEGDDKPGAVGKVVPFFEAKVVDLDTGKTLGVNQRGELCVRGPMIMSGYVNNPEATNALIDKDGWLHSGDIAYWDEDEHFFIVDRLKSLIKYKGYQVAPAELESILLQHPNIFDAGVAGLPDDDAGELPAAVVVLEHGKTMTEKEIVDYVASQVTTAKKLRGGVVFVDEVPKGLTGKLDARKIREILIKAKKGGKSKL
#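 Biochemical qHTS of compounds, final roughly 60 µM downward over six points, against 10 nM purified firefly luciferase using Km concentrations of substrates (10 uM D-luciferin, 10 uM ATP) in Tris acetate pH 7.5 buffer; luminescence output.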
# * marks the source's active call; other numbers are inactive results; ? = inconclusive; / = not tested or not shown; [ ] = dose if it differs, or a comment. Calls follow the shape of the dose curve; as a rule, active = well fitted curve in the direction sought with a large enough effect; inconclusive = small, poorly fitted or top-dose-only effect, or another doubt; inactive = no such curve, though single readings can be large; an effect the other way counts as inactive or inconclusive. Potency is read from the fitted curve at half-maximal effect.
SMILES,NPC1 promoter act,SMN2 splice enh,Rab9 prom act,KinaseGlo FLuc,FLuc modulator
COc1ccc(-c2nc3c4ccccc4n(CC(=O)N4CCN(c5ccccc5OC)CC4)c(=O)n3n2)cc1,/,/,/,/,1.9%
CCOc1cc(/C=C(\C#N)C(=O)Nc2ccccn2)ccc1O,-7.3%,/,0.5%,/,16.9µM*
O=c1oc2ccccc2nc1/C=C(\O)c1ccc(Br)cc1,8.6%,/,11.6%,/,23.9µM*
Cc1nc(NC(=O)c2ccccc2)sc1-c1csc(Nc2ccc(Cl)cc2)n1,-4.9%,-29.3%,-6.4%,0.4%,8.49µM*
O=C(Nc1ccc2oc(-c3ccc(Cl)c(Cl)c3)nc2c1)c1ncn[nH]1,0.501µM*,-21.8%,0.708µM*,3.1%,?
COc1cc(SC)ccc1C(=O)Nc1nc2ccccc2[nH]1,-32.2%,/,-43.1%,/,0.0135µM*
Cc1ccc(NCc2ccccc2-c2nnc(-c3ccccc3Cl)o2)cc1Cl,/,-1.5%,/,/,?
CCc1cc2c(=O)oc(-c3ccccc3F)nc2s1,-3.2%,/,-2.0%,/,3.38µM*
CC(C)Sc1nnc(Nc2ccccc2)s1,3.98µM*,28.1%,2µM*,-6.4%,15.1µM*
O=C(CSc1nnc(NC(=O)c2ccccc2)s1)NC1CCCC1,?,/,?,/,2.69µM*
Cc1cc(N)n2ncc(-c3ccc(F)cc3)c2n1,?,?,3.16µM*,2.2%,10.7µM*
Cc1cc(NC(=O)COC(=O)C2CCN(C(=O)c3ccc(Cl)cc3)CC2)no1,-1.6%,-0.4%,0.7%,1.4%,0.8%
Nc1c(C(=O)C2CC2)sc2nc3c(cc12)CCC3,2.51µM*,/,?,-2.7%,8.49µM*
CCc1ccc(S(=O)(=O)c2nnn3c2nc(N2CCOCC2)c2sccc23)cc1,/,/,/,/,1.6%
C/C(=N\NC(=O)c1ccccc1OCCOc1ccccc1)c1ccccc1F,-3.4%,/,1.8%,/,?
O=C(N/N=C/c1cccs1)c1cc(-c2ccc3ccccc3c2)n[nH]1,6.9%,-0.8%,-9.1%,0.8%,-16.5%
O=C(CSc1nnc(-c2ccccc2O)o1)N1CCOCC1,?,/,3.16µM*,/,?
COc1ccc(-c2cn3cc(C(F)(F)F)cc(Cl)c3n2)cc1,?,2.82µM*,2.24µM*,-3.3%,3.01µM*
CCn1c(C)nc2cc(C(=O)NNC(=S)Nc3ccc(Cl)cc3Cl)ccc21,2.6%,-7.7%,-1.3%,1.1%,?
COc1ccc(Cl)cc1NC(=O)CSC1=Nc2ccccc2C2=NC(CCC(=O)NCc3ccco3)C(=O)N12 (centres undefined),/,-0.3%,/,/,-0.6%
CCCCc1c(O)nc2sc3cc(OC)ccc3n2c1=O,16.6%,29.0%,22.2%,-3.7%,10.7µM*
Cc1cc(S(=O)(=O)Nc2cc3c(cc2Cl)n(C)c(=O)c(=O)n3C)ccc1F,/,5.0%,/,/,-15.8%
COc1ccccc1NS(=O)(=O)c1cccc(C(=O)N/N=C/c2ccccc2OCC(=O)O)c1,-3.6%,16.8%,1.8%,6.7%,-5.3%
CCOc1c(Nc2ccc(C(C)C)cc2)c(=O)c1=O,-2.3%,/,0.7%,/,13.5µM*
O=[N+]([O-])c1ccc(C2CN=C(Nc3ccccc3)S2)cc1 (centres undefined),16.3%,-19.1%,19.8%,-1.7%,?
SMILES,NPC1 promoter act,SMN2 splice enh,Rab9 prom act,KinaseGlo FLuc,FLuc modulator
CCc1ccccc1OCC(=O)Nc1ccc(S(=O)(=O)Nc2nc(C)cc(C)n2)cc1,/,-13.4%,/,/,?
Cc1nn(-c2ccccc2)c(C)c1/C=N/NC(=O)c1ccccc1NS(=O)(=O)c1cccs1,-0.5%,15.1%,1.7%,1.5%,10.7µM*
Cc1cccc(-n2cc(CNCCN3CCOC3=O)c(-c3cccc(F)c3)n2)c1,-0.8%,/,11.9%,/,9.53µM*
Cc1nn(-c2ccccc2)c(C)c1/C=N/NC(=O)c1cc(-c2cccs2)[nH]n1,-10.7%,3.9%,-21.4%,2.7%,13.5µM*
COc1ccccc1CNC(=O)Cn1ncc2c(C)n(Cc3ccccc3Cl)c(C)c2c1=O,/,-14.8%,/,/,-17.3%
N=C(N)c1ccc(/C=C\c2ccc(C(=N)N)cc2)cc1,/,-0.7%[9.22 µM],/,-4.8%[7.66 µM],/
Nc1nc2n[nH]nc2c(=O)[nH]1,/,-19.7%[20.6 µM],/,-5.7%[17.1 µM],/
CCC(=O)N1CCc2cc(Br)cc(S(=O)(=O)CCC(=O)NCc3cccc(OC)c3)c21,/,2.6%,/,/,0.1%
COc1cc(/C=C/c2ccc3cccc([N+](=O)[O-])c3n2)ccc1OCC(=O)O,0.6%,5.7%,1.7%,2.1%,1.9µM*
CCOc1ccccc1NC(=O)Cn1nc2c3cc(F)ccc3n(Cc3cccc(C)c3)cc-2c1=O,/,/,/,/,-3.6%
Cc1nn2cc(-c3ccc(Cl)cc3)nc2s1,0.316µM*,3.55µM*,0.316µM*,-8.8%,1.2µM*
Cc1c(O)ccc(C(=O)COc2ccc(F)cc2)c1O,?,/,5.01µM*,/,12µM*
CCOc1ccc(/C=C(\C#N)C(=O)Nc2sc3c(c2C(=O)OC)CCC3)cc1OC,/,13.9%,/,/,-1.0%
CC1CCC/C(=N\NC(=O)COc2ccc(Cl)cc2Cl)C1 (centres undefined),-9.7%,-20.4%,0.0%,-2.2%,-19.6%
CCCCn1c(=O)[nH]c2nc3cc(N)ccc3nc2c1=O,?,?,3.16µM*,-3.3%,-26.4%
COc1cccc(-n2c(=O)c3c4c(sc3n(Cc3ccccc3C#N)c2=O)CCCC4)c1,/,8.7%,/,/,-1.0%
CCOC(=O)c1c(C)[nH]c(C)c1S(=O)(=O)N1CCC(C(=O)Nc2ccccn2)CC1,/,/,/,/,-0.8%
Cc1ccc(N2Cc3ccccc3C2=O)cc1,0.447µM*,/,0.501µM*,/,1.9µM*
COC(=O)C(NC(=O)CCc1c(C)nc2c(-c3ccccc3)c(C)nn2c1C)C(C)C (centres undefined),/,-12.8%,/,/,-9.2%

# Screening data (PubChem)
